In PubChem BioAssay (EPA / NIEHS) one finds AC50 and outcome data, which are given here for three compounds.

What is called AC50 is the midpoint of the concentration-response curve, whichever way the signal moves.

Read-out in assay [1]: Matrix Metallopeptidase 9 (MMP9), MMP9 (gene 4318)
Nature of the assay: BSK_KF3CT_MMP9: BioMAP Diversity Plus: KF3CT Assay for Matrix Metallopeptidase 9 (MMP9) Biomarker Activity (AID 2283074).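 For AC50: MMP9 protein level quantified by ELISA in the co-culture.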 As to conditions: primary human keratinocytes with fibroblasts; actives raise or lower the signal. Put shortly: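 ELISA read-out of MMP-9 at 24 h post-dosing in a co-culture of human skin keratinocytes and foreskin fibroblasts. Gain or loss of signal was fitted in both directions against DMSO.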

Read-out in assay [2]: urokinase plasminogen activator (uPA), PLAU (gene 5328)
Nature of the assay: BSK_KF3CT_uPA: BioMAP Diversity Plus: KF3CT Assay for urokinase plasminogen activator (uPA) Biomarker Activity (AID 2283075). As to conditions: primary human keratinocytes with fibroblasts; actives raise or lower the signal. The essentials:
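Skin co-culture (keratinocytes + foreskin fibroblasts), human primary; 24 h post-dose; uPA by ELISA; gain/loss fit vs DMSO baseline.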

Read-out in assay [3]: CD40, CD40 (gene 958)
Nature of the assay: BSK_LPS_CD40: BioMAP Diversity Plus: LPS Assay for CD40 Biomarker Activity (AID 2283076). As to conditions: primary human HUVEC with PBMC; actives raise or lower the signal. The essentials:
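HUVEC plus PBMC co-culture stimulated with LPS; CD40 quantified by ELISA 24 h after compound dosing. Fitting was bidirectional relative to DMSO. SRB staining of parallel cultures flagged overt cytotoxicity.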

Read-out in assay [4]: E-selectin (Homo sapiens) (UniProt P16581)
Nature of the assay: BSK_LPS_Eselectin: BioMAP Diversity Plus: LPS Assay for Eselectin Biomarker Activity (AID 2283077). As to conditions: primary human HUVEC with PBMC; actives raise or lower the signal. Put shortly:
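Human umbilical vein endothelial cells co-cultured with PBMC under LPS stimulation; cell-surface E-selectin measured by ELISA 24 h after dosing. Change in either direction versus DMSO, with SRB total-protein staining in parallel cultures for cytotoxicity.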

Read-out in assay [5]: Interleukin-8 (IL8), CXCL8 (gene 3576)
Nature of the assay: BSK_LPS_IL8: BioMAP Diversity Plus: LPS Assay for Interleukin-8 (IL8) Biomarker Activity (AID 2283078). As to conditions: primary human HUVEC with PBMC; actives raise or lower the signal. Put shortly: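 Human umbilical vein endothelial cells co-cultured with PBMC, LPS-stimulated, exposed to compound for 24 h. IL-8 quantified by ELISA; fitted in both directions against DMSO, with SRB total-protein staining of parallel cultures for cytotoxicity.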

A short description of assay [6]: BSK_LPS_SRB: Viability Assessment in the BioMAP Diversity Plus: LPS Assay (AID 2283079).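 Note: total protein by sulforhodamine B absorbance as a cytotoxicity measure; measured one day after compound addition.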 As to conditions: primary human HUVEC with PBMC. The essentials:
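Co-culture of human umbilical vein endothelial cells and PBMC, read 24 h after dosing. Total protein by 0.1% SRB staining after 10% TCA fixation, absorbance at 560 nm; bidirectional fit against DMSO.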

Read-out in assay [7]: Monocyte Chemoattractant Protein-1 (MCP1), CCL2 (gene 6347)
Nature of the assay: BSK_LPS_MCP1: BioMAP Diversity Plus: LPS Assay for Monocyte Chemoattractant Protein-1 (MCP1) Biomarker Activity (AID 2283081). Particulars: primary human HUVEC with PBMC; actives raise or lower the signal. The essentials: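 Human umbilical vein endothelial cells co-cultured with PBMC, LPS-stimulated; secreted MCP-1 measured by ELISA 24 h after compound addition. Bidirectional curve fitting against DMSO baseline; SRB total-protein staining in parallel cultures for cytotoxicity.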

Assay [8] in a line: BSK_LPS_PGE2: BioMAP Diversity Plus: LPS Assay for Prostaglandin E2 (PGE2) Biomarker Activity (AID 2283082). Particulars: primary human HUVEC with PBMC; actives raise or lower the signal. Put shortly:
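PGE2 release measured by ELISA in an LPS-activated co-culture of human umbilical vein endothelial cells and peripheral blood mononuclear cells, read at 24 h post-dosing. DMSO served as baseline for bidirectional curve fitting.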

Read-out in assay [9]: Macrophage colony-stimulating factor (MCSF), CSF1 (gene 1435)
Nature of the assay: BSK_LPS_MCSF: BioMAP Diversity Plus: LPS Assay for Macrophage colony-stimulating factor (MCSF) Biomarker Activity (AID 2283083). Particulars: primary human HUVEC with PBMC; actives raise or lower the signal. Put shortly: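 HUVEC–PBMC co-culture, M-CSF measured by ELISA 24 h after chemical dosing. Fitted in both directions relative to DMSO as negative control; overt cytotoxicity assessed by SRB total-protein staining in parallel cultures.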

Read-out in assay [10]: Tissue Factor, F3 (gene 2152)
Nature of the assay: BSK_LPS_TissueFactor: BioMAP Diversity Plus: LPS Assay for Tissue Factor Biomarker Activity (AID 2283084). Particulars: primary human HUVEC with PBMC; actives raise or lower the signal. The essentials:
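Human umbilical vein endothelial cells co-cultured with PBMC were dosed with compound. Cell-surface CD142 was measured by ELISA 24 h later. Activity was fitted bidirectionally against DMSO, with SRB total-protein staining in parallel cultures for cytotoxicity.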

Read-out in assay [11]: Tumor necrosis factor (Homo sapiens) (UniProt P01375)
Nature of the assay: BSK_LPS_TNFa: BioMAP Diversity Plus: LPS Assay for Tumour Necrosis Factor alpha (TNFa) Biomarker Activity (AID 2283085). As to conditions: primary human HUVEC with PBMC; actives raise or lower the signal. The essentials: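 TNFa was quantified by ELISA in LPS-activated co-cultures of human endothelial cells and PBMC, 24 h post-dosing. Both increases and decreases versus DMSO were fitted.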

Read-out in assay [12]: Vascular cell adhesion molecule 1 (VCAM1), VCAM1 (gene 7412)
The assay is described as follows: BSK_LPS_VCAM1: BioMAP Diversity Plus: LPS Assay for Vascular cell adhesion molecule 1 (VCAM1) Biomarker Activity (AID 2283086). As to conditions: primary human HUVEC with PBMC; actives raise or lower the signal. Put shortly:
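VCAM-1 quantified by ELISA in an LPS-activated co-culture of human endothelial cells and peripheral blood mononuclear cells, read 24 h post-treatment. Fitted in both directions versus DMSO; parallel SRB staining flags overt cytotoxicity.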

Read-out in assay [13]: CD38, CD38 (gene 952)
The assay is described as follows: BSK_SAg_CD38: BioMAP Diversity Plus: SAg Assay for CD38 Biomarker Activity (AID 2283087). Particulars: primary human HUVEC with PBMC; actives raise or lower the signal. The essentials: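 CD38 quantified by ELISA (fluorescence) in a superantigen-activated endothelial cell–PBMC co-culture at 24 h post-dose. Activity fitted in both directions relative to DMSO; parallel SRB and Alamar Blue cytotoxicity read-outs.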

Read-out in assay [14]: CD40, CD40 (gene 958)
The assay is described as follows: BSK_SAg_CD40: BioMAP Diversity Plus: SAg Assay for CD40 Biomarker Activity (AID 2283088). Particulars: primary human HUVEC with PBMC; actives raise or lower the signal. Put shortly: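 HUVEC plus PBMC co-culture, superantigen-activated, with CD40 read by ELISA 24 h after dosing. Curves fitted in both directions against DMSO. Overt cytotoxicity checked by parallel SRB total-protein staining.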

Read-out in assay [15]: CD69, CD69 (gene 969)
The assay is described as follows: BSK_SAg_CD69: BioMAP Diversity Plus: SAg Assay for CD69 Biomarker Activity (AID 2283089). Particulars: primary human HUVEC with PBMC; actives raise or lower the signal. Put shortly: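 Values derive from bidirectional fitting relative to DMSO vehicle. Cells: umbilical vein endothelium plus peripheral blood mononuclear cells, treated 24 h before fluorescent ELISA for CD69.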

Read-out in assay [16]: Monocyte Chemoattractant Protein-1 (MCP1), CCL2 (gene 6347)
The assay is described as follows: BSK_SAg_MCP1: BioMAP Diversity Plus: SAg Assay for Monocyte Chemoattractant Protein-1 (MCP1) Biomarker Activity (AID 2283090). Particulars: primary human HUVEC with PBMC; actives raise or lower the signal. The essentials: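 Values derive from bidirectional fitting of ELISA-measured MCP1 against DMSO controls. Readings were taken 24 h after dosing human vascular endothelial cells co-cultured with peripheral blood mononuclear cells under superantigen stimulation.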

Read-out in assay [17]: E-selectin (Homo sapiens) (UniProt P16581)
The assay is described as follows: BSK_SAg_Eselectin: BioMAP Diversity Plus: SAg Assay for Eselectin Biomarker Activity (AID 2283091). As to conditions: primary human HUVEC with PBMC; actives raise or lower the signal. Put shortly: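 Human umbilical vein endothelial cells co-cultured with peripheral blood mononuclear cells, SAg system. E-selectin is measured by ELISA 24 h after dosing and fitted bidirectionally against DMSO. Cytotoxicity is checked by SRB staining of parallel cultures.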

Read-out in assay [18]: Monokine induced gamma interferon (MIG), CXCL9 (gene 4283)
Nature of the assay: BSK_SAg_MIG: BioMAP Diversity Plus: SAg Assay for Monokine induced gamma interferon (MIG) Biomarker Activity (AID 2283092). As to conditions: primary human HUVEC with PBMC; actives raise or lower the signal. The essentials: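 Values reflect bidirectional fitting of ELISA-measured MIG against DMSO vehicle, taken 24 h after dosing of a co-culture of human umbilical vein endothelial cells and peripheral blood mononuclear cells.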

Assay [19] can be described thus: BSK_SAg_PBMCCytotoxicity: PBMC Cytotoxicity Assessment in the BioMAP Diversity Plus: SAg Assay (AID 2283093).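 Note: fitted both ways against DMSO so a hit may be loss or gain of signal.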 As to conditions: primary human HUVEC with PBMC. Put shortly: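 PBMC viability by Alamar Blue reduction, fluorescence read at 546/580 nm after 6 h dye exposure. Cells were dosed 1 h before SEB plus TSST-1 activation (20 ng/mL final each), then held 90 h; endothelial/PBMC human co-culture.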

Read-out in assay [20]: Interleukin-1 alpha (IL1a), IL1A (gene 3552)
Nature of the assay: BSK_LPS_IL1a: BioMAP Diversity Plus: LPS Assay for Interleukin-1 alpha (IL1a) Biomarker Activity (AID 2283080). Particulars: primary human HUVEC with PBMC; actives raise or lower the signal. The essentials: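 Human umbilical vein endothelial cells co-cultured with PBMC and stimulated with LPS; IL-1a measured by ELISA 24 h after dosing. Bidirectional fitting against DMSO; cytotoxicity checked by SRB staining in parallel cultures.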

Each structure is given as a SMILES string. Activity calls are given as the source filed them. Rule for the calls: active = hit-call score of the fitted dose curve at least 0.9, where 1 is the maximum; inactive = score below 0.9.

Chain of Tumor necrosis factor (Homo sapiens) (P01375 whole entry, looked up): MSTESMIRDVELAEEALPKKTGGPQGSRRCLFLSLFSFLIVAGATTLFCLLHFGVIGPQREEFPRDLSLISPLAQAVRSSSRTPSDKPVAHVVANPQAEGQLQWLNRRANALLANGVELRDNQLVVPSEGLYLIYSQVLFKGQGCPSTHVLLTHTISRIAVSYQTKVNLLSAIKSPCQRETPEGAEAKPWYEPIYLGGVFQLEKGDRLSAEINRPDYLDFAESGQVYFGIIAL
Chain of E-selectin (Homo sapiens) (P16581 whole entry, looked up): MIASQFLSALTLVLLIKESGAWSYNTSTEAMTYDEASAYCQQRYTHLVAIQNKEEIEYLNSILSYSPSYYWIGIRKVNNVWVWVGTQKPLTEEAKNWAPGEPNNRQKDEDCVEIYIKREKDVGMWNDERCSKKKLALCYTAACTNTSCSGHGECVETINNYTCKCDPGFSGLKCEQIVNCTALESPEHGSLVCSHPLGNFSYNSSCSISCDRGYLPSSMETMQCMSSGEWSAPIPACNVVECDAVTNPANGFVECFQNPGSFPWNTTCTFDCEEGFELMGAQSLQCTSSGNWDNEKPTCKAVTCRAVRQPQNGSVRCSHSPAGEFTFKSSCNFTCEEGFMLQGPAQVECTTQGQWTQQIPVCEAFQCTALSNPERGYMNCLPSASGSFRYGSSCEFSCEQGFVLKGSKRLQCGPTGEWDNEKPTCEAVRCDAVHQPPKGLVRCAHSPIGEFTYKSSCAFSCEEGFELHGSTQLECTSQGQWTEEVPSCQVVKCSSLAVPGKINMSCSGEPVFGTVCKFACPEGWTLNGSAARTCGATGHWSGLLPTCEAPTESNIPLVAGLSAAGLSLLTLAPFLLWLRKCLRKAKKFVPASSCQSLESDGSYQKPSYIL

Regarding `COP(=S)(OC)Oc1c(Cl)cc(C)cc1Cl`, the AC50 was 20 µM (active) in assay [1], 27.7 µM (active) in [6] and 13.8 µM (active) in assay [12]. The outcome in assay [2], in assay [3], in [4], in assay [5], in [7] and in [8] was inactive. In addition, the result in assay [9], in [10], in assay [11], in [13], in assay [14] and in assay [15] was inactive. Further, the result in [16], in assay [17], in assay [18] and in [19] was inactive.
As for `O=C(O)C(Cl)(Cl)Cl`, the result in assay [1], in [2], in assay [3], in [4], in [5] and in assay [6] was inactive. Also, the outcome in [20], in [7], in assay [8], in [9], in [10] and in [11] was inactive. For the same compound, the outcome in [13], in assay [14], in assay [15], in assay [16], in assay [17] and in assay [18] was inactive. Also, the outcome in [19] was inactive.
Consider `Nc1ncc([N+](=O)[O-])s1`, for which the result in [1], in [2], in assay [3], in assay [4], in assay [5] and in assay [6] was inactive. The result in assay [20], in assay [7], in [8], in [9], in assay [10] and in [11] was inactive. Further, the outcome in [13], in assay [14], in [15], in assay [16], in assay [17] and in assay [18] was inactive. In addition, the result in assay [19] was inactive.
